Records with an inconclusive call do not appear. Activity calls are given as the source filed them. Unless noted, the call rests on the fitted dose curve; in most records, active means well fitted curve in the direction sought with a large enough effect; inconclusive means small, poorly fitted or top-dose-only effect, or another doubt; inactive means no such curve, though single readings can be large; an effect the other way counts as inactive or inconclusive.
How the values were obtained:
[1] = target: DNA dC->dU-editing enzyme APOBEC-3G (Homo sapiens) (UniProt Q9HC16); experiment: qHTS for inhibitors of Vif-A3G interactions: Validation (AID 588379); further: 0% is about no effect
How it was run: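 HeLa cells stably expressing Vif and A3G-eYFP, 700 cells/well, incubated overnight at 37 deg C, then exposed to compound overnight at 37 deg C. Inhibition of Vif-mediated degradation read as increased yellow fluorescence (Ex 488/Em 500-530) by laser-scanning cytometry.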

[2] = target: Rap guanine nucleotide exchange factor 3 (Homo sapiens) (UniProt O95398); experiment: Confirmatory qHTS for antagonist of cAMP-regulated guanine nucleotide exchange factor 3 (EPAC1) (AID 1645880); conditions: EPAC1 Rap1B-BODIPY-GDP exchange, fluorescence; activity, negative = inhibition: at 115 µM (top of the series); further: nearly all actives have a fitted effect of over 55% in size; further: potency means the concentration at half of the fitted maximal effect;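 on activity, negative = inhibition: plate controls were DMSO only for no effect and full effect of the ATA control for full effect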
How it was run: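 Nucleotide exchange uses 100 nM EPAC1, 250 nM RAP1B-BODIPY-GDP and 50 uM GDP, with compounds in a concentration-titration series. After 5 min at room temperature, fluorescence (480 nm ex/540 nm em) is read every 5 min for 30 min. Data are normalized to control ATA and DMSO.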

[3] = target: Rap guanine nucleotide exchange factor 3 (Homo sapiens) (UniProt O95398); experiment: Confirmatory qHTS for agonist of cAMP-regulated guanine nucleotide exchange factor 3 (EPAC1) (AID 1645881); further: nearly all actives have a fitted effect of over 75% in size; further: potency means the concentration at half of the fitted maximal effect;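 on activation: EPAC1 catalysed release of BODIPY-GDP from Rap1B seen as fluorescence loss; 100% = effect of cAMP agonist control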
[4] = target: Rap guanine nucleotide exchange factor 4 (Homo sapiens) (UniProt Q8WZA2); experiment: Confirmatory qHTS for agonist of cAMP-regulated guanine nucleotide exchange factor 4 (EPAC2) (AID 1645884);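 further: nucleotide exchange releases bodipy-GDP from Rap1 and this lowers its fluorescence; nearly all actives have a fitted effect of over 65% in size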; further: potency means the concentration at half of the fitted maximal effect; on activation: on the % scale 0 is the no-effect control and ±100 the full control effect
[5] = target: Rap guanine nucleotide exchange factor 4 (Homo sapiens) (UniProt Q8WZA2); experiment: Confirmatory qHTS for antagonist of cAMP-regulated guanine nucleotide exchange factor 4 (EPAC2) (AID 1645885); further: nearly all actives have a fitted effect of over 25% in size; further: potency means the concentration at half of the fitted maximal effect
[6] = AP1 Signaling Pathway (AID 357; active means well fitted curve in either direction with a large enough effect, not every such curve was filed as active; further: on the % scale 0 is the no-effect control and ±100 the full control effect); conditions: ME-180 AP-1-bla reporter, EGF-induced, beta-lactamase ratio, 5 h; at 7.69 µM (top of the series) unless noted
How it was run: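 Modulation of EGF-driven AP-1 transcription was assessed with a beta-lactamase reporter in ME-180 cells. Compound and EC50 EGF were co-incubated 5 hours at 37 °C before 2.5-hour CCF4 loading at room temperature and dual-emission reading.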

[7] = target: Cytochrome P450 1A2 (Homo sapiens) (UniProt P05177); experiment: p450-cyp1a2 (AID 410; calls by dose curve; further: potency means the concentration at half of the fitted maximal effect)
How it was run: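 Human CYP1A2 (20nM) demethylated Luciferin-ME at its Km (100uM) in 100mM KPO4. After 10 min compound preincubation, NADPH regeneration ran the reaction 60 min at room temperature. Luciferin was read by luminescence, normalized to 57 uM furafylline.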

[8] = NFAT Signaling Pathway (AID 444; active means well fitted curve in either direction with a large enough effect, not every such curve was filed as active;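 further: carbachol stimulus at about its EC50 of 1 µM final; on the % scale 0 is the no-effect control and ±100 the full control effect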); conditions: Jurkat NFAT-bla M1, carbachol, beta-lactamase ratio, 5 h; at 7.69 µM (top of the series) unless noted
How it was run: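 Jurkat cells with NFAT-driven β-lactamase reporter and co-expressed M1 receptor, stimulated with carbachol (final 1 uM, ~EC50), compound titration, 5 h at 37 °C. CCF4 loaded 1 h at RT; 460/530 nm ratio gave %activity and AC50.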

[9] = Stat Signaling Pathway (AID 446; active means well fitted curve in either direction with a large enough effect, not every such curve was filed as active;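 further: ME-180 cervical cancer cells given 40 pM IL-6 alongside compound; SIE-controlled beta-lactamase reporter measured as 460/530 nm FRET emission ratio; on the % scale 0 is the no-effect control and ±100 the full control effect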)
How it was run: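 Reporter line: ME-180 cervical carcinoma, SIE-beta-lactamase. Treatment: compound with 40 pM IL-6, 5 hrs, 37 C, in low-serum OPTI-MEM with 10 mM HEPES pH 7.3. Detection: 460/530 nm fluorescence.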

[10] = target: Glucocorticoid receptor (Homo sapiens) (UniProt P04150); experiment: GR-GFP Redistribution (AID 450;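 active means compounds whose dose series gives a full or clear partial fitted curve of increased nuclear translocation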; further: potency means the concentration at half of the fitted maximal effect); conditions: U2OS GR-GFP nuclear translocation, laser cytometry, 2 h
[11] = target: Glucocorticoid receptor (Homo sapiens) (UniProt P04150); experiment: GR-EFC Redistribution (AID 451; calls by dose curve; further: potency means the concentration at half of the fitted maximal effect); conditions: CHO-K1 GR-EFC translocation, beta-gal luminescence, 2 h
How it was run: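 CHO-K1 cells expressing nuclear EA and GR-ED fragments of b-gal; compounds titrated up to 46 uM final, 2 h at 37 C. GR nuclear translocation read as complemented b-gal luminescence after 1 h RT detection.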

[12] = target: 3',5'-cyclic-AMP phosphodiesterase 4B (Homo sapiens) (UniProt Q07343); experiment: qHTS Assay for Inhibitors of PDE-IV (AID 607; active means well fitted activation curve with a large enough effect in the main read-out, with a control signal flat, not every such curve was filed as active; further: % of control where 0% means no effect)
How it was run: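 Cell-based read-out of cAMP via a modified cyclic nucleotide-gated channel and membrane potential dye (535/590 nm) in HEK293 cells expressing PDE4 endogenously. Compounds tested up to 22.9 uM final; 100 uM RO 20-1724 reference.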

[13] = target: Cytochrome P450 2C9 (Homo sapiens) (UniProt P11712); experiment: qHTS Assay for Inhibitors and Substrates of Cytochrome P450 2C9 (AID 883); further: potency means the concentration at half of the fitted maximal effect; nearly all actives have a fitted effect of over 60% in size
How it was run: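 10nM CYP2C9 + 100uM Luciferin-H (=KM), 25mM KPO4; cpd 10 min 37C; NADPH regen, 60 min 37C; stop/detect with P450 Glo-Buffer 20 min; luminescence. Norm. to 57uM sulphaphenazole as full inhibition.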

[14] = target: Cytochrome P450 3A4 (Homo sapiens) (UniProt P08684); experiment: qHTS Assay for Activators of Cytochrome P450 3A4 (AID 885); further: nearly all actives have a fitted effect of over 65% in size
How it was run: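 Signal was normalized against complete inhibition by 57 uM ketoconazole. The reaction used 20nM CYP3A4 with 25uM Luciferin-PPXE, 10-min compound preincubation and a 60-min NADPH-supported step at RT.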

[15] = target: Cytochrome P450 2D6 (Homo sapiens) (UniProt P10635); experiment: qHTS Assay for Inhibitors and Substrates of Cytochrome P450 2D6 (AID 891); further: potency means the concentration at half of the fitted maximal effect; nearly all actives have a fitted effect of over 60% in size
How it was run: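 Human CYP2D6 (5 nM) with 30 uM Luciferin-ME EGE (at Km) in 100 mM KPO4, compound preincubated 10 min, then NADPH regeneration system for 60 min at room temperature. Luciferin read by luminescence; normalized to 1.43 uM quinidine.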

[16] = target: Cytochrome P450 2C19 (Homo sapiens) (UniProt P33261); experiment: qHTS Assay for Inhibitors and Substrates of Cytochrome P450 2C19 (AID 899); further: potency means the concentration at half of the fitted maximal effect; nearly all actives have a fitted effect of over 60% in size
How it was run: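 Luminescent read-out of luciferin formed from Luciferin-H EGE (10uM, equal to KM). Enzyme 5nM in 50mM KPO4; compound added, 10 min at 37C, then NADPH regenerating system for 60 min at 37C. Full inhibition defined by 57uM ketoconazole.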

[17] = target: Dual specificity protein kinase CLK4 (Homo sapiens) (UniProt Q9HAZ1); experiment: qHTS Assay for Inhibitors of CDC-like Kinase 4 (Kinase-Glo Assay) (AID 1770); further: nearly all actives have a fitted effect of over 65% in size; further: potency means the concentration at half of the fitted maximal effect
How it was run: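 25 nM Clk4 with 100 uM RS repeat peptide and 1 uM ATP (final) in Tris pH7.5, 10 mM MgCl2, 4.5 h at room temperature. Remaining ATP measured by Kinase-Glo luciferase luminescence.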

[18] = target: Dual specificity protein kinase CLK4 (Homo sapiens) (UniProt Q9HAZ1); experiment: qHTS Assay for Inhibitors of CDC-like Kinase 4 (ADP-Glo Assay) (AID 1771); further: potency means the concentration at half of the fitted maximal effect; nearly all actives have a fitted effect of over 70% in size
How it was run: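 Clk4 (25 nM) was incubated 1 hr at room temperature with 100 uM RS repeat peptide and 1 uM ATP in buffer with 2 mM MgCl2, 0.5 mM EGTA, 2.5 mM DTT. ADP formed was quantified by ADP-Glo luminescence.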

[19] = target: Dual specificity protein kinase CLK4 (Homo sapiens) (UniProt Q9HAZ1); experiment: qHTS Assay for Inhibitors of CDC-like Kinase 4 (ADP-FP Assay) (AID 1795);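 further: recombinant human CLK4 phosphorylating RS repeat peptide at 1 µM ATP; on the % scale 0 is the no-effect control and ±100 the full control effect; nearly all actives have a fitted effect of over 60% in size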
How it was run: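 Recombinant Clk4 (6.25 nM) phosphorylated 100 uM RS repeat peptide with 1 uM ATP in 25 mM Tris pH 7.5, 10 mM MgCl2, 0.5 mM EGTA, 2.5 mM DTT, 0.01% Triton X-100 for 1 h. ADP was detected by Transcreener ADP2 competitive fluorescence polarization after 30 min at room temperature.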

[20] = target: Ubiquitin carboxyl-terminal hydrolase 1 (Homo sapiens) (UniProt O94782); experiment: Inhibitors of USP1/UAF1: Pilot qHTS (AID 504865);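 further: rhodamine fluorescence freed from ubiquitin-rhodamine substrate followed over time; top concentration of the series differs between compounds; on the % scale 0 is the no-effect control and ±100 the full control effect; nearly all actives have a fitted effect of over 35% in size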
How it was run: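 USP1/UAF1 complex at 1 nM preincubated 15 min at room temperature with compound, then Ub-Rho substrate added at 150 nM final. Fluorescence (480/540 nm) read kinetically in 50 mM HEPES pH 7.8, 0.5 mM EDTA, 1 mM TCEP, 0.1 mg/ml BSA, 0.01% Tween-20.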

[21] = target: Tumor susceptibility gene 101 protein (Homo sapiens) (UniProt Q99816); experiment: qHTS Assay for Iinhibitors of HIV-1 Budding by Blocking the Interaction of PTAP/TSG101: Hit Validation (AID 651600); further: potency means the concentration at half of the fitted maximal effect; nearly all actives have a fitted effect of over 70% in size
How it was run: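 Fluorescence polarization binding assay: Tsg101 binding domain (10 uM) mixed with compounds and FITC-labeled PTAP peptide (50 nM) in HEPES pH 7.5, 0.15 M NaCl, 0.01% Tween 20, EDTA, TCEP; 20 min at r.t.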

[22] = target: Rap guanine nucleotide exchange factor 3 (Homo sapiens) (UniProt O95398); experiment: Counterscreen qHTS for agonist of cAMP-regulated guanine nucleotide exchange factor 3 (EPAC1) (AID 1645889); further: potency means the concentration at half of the fitted maximal effect; nearly all actives have a fitted effect of over 40% in size
How it was run: (§1)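 Rap1B–BODIPY-GDP (250 nM) with 50 uM GDP; compounds pin-transferred to 9.74 nM–152 uM final (activator) or from 7.32 nM upwards (inhibitor). Fluorescence Ex/Em 480/540 nm read at 5 and 30 min, then after adding cAMP or buffer, at room temperature.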

[23] = Confirmation and Secondary Assay for Modulators of Hemoglobin Beta Chain Splicing at IVS2 654 locus (AID 910);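 further: HeLa cells stably carrying EGFP split by mutant beta-globin IVS2-654 intron; % of control where 0% means no effect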
How it was run: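 HeLa cells stably expressing EGFP interrupted by β-globin IVS2-654 intron, seeded overnight in Opti-MEM/2% FCS, then treated 2 days at 37 °C. Restored splicing read as total peak GFP intensity per well by laser scanning cytometry (488 nm excitation, 500–520 nm emission); 500 nM antisense PNA as control.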

[24] = Confirmation and Secondary Assay for Modulators of Hemoglobin Beta Chain Splicing at IVS2 705 locus (AID 930);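 further: HeLa cells stably expressing the EGFP-705 splicing reporter; GFP fluorescence per well restored by corrected splicing of the IVS2-705 intron in EGFP; % of control where 0% means no effect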
How it was run: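 HeLa IVS2-705 EGFP reporter cells, 500/well, compound 2 d at 37C; correct splicing yields fluorescent EGFP. Control: 500 nM antisense PNA. Read-out: total peak GFP intensity.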

[25] = target: Rap guanine nucleotide exchange factor 3 (Homo sapiens) (UniProt O95398); experiment: Counterscreen qHTS for antagonist of cAMP-regulated guanine nucleotide exchange factor 3 (EPAC1) (AID 1645888);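 further: fluorescence loss as bound BODIPY-GDP is released from Rap1B; % of control where 0% means no effect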
How it was run: as §1

Sequence of Rap guanine nucleotide exchange factor 4 (Homo sapiens) (Q8WZA2 whole entry, looked up): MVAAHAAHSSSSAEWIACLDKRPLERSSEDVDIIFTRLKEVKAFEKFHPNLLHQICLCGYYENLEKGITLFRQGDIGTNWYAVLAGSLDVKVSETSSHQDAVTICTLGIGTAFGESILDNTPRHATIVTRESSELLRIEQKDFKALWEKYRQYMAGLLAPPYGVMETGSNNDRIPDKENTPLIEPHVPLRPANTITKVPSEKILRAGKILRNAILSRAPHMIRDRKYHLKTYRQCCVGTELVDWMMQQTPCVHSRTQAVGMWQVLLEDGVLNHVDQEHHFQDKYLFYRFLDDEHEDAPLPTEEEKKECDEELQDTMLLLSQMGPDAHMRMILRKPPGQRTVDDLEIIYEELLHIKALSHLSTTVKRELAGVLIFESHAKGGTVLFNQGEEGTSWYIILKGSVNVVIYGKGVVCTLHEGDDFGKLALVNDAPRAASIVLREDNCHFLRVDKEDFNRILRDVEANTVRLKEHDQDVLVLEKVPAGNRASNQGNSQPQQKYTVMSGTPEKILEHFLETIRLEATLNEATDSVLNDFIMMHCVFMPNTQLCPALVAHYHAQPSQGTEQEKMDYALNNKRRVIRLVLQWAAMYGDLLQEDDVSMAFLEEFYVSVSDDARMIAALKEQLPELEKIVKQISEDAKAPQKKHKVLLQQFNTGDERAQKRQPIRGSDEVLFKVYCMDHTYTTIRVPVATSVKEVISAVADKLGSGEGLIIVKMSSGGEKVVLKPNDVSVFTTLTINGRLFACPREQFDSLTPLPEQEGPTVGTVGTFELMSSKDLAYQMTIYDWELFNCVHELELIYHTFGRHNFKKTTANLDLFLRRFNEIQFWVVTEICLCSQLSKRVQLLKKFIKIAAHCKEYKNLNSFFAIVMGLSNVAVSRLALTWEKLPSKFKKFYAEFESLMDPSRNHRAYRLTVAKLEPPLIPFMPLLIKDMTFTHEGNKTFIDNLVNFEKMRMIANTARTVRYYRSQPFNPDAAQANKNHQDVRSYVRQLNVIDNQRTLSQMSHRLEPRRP
Sequence of Ubiquitin carboxyl-terminal hydrolase 1 (Homo sapiens) (O94782 whole entry, looked up): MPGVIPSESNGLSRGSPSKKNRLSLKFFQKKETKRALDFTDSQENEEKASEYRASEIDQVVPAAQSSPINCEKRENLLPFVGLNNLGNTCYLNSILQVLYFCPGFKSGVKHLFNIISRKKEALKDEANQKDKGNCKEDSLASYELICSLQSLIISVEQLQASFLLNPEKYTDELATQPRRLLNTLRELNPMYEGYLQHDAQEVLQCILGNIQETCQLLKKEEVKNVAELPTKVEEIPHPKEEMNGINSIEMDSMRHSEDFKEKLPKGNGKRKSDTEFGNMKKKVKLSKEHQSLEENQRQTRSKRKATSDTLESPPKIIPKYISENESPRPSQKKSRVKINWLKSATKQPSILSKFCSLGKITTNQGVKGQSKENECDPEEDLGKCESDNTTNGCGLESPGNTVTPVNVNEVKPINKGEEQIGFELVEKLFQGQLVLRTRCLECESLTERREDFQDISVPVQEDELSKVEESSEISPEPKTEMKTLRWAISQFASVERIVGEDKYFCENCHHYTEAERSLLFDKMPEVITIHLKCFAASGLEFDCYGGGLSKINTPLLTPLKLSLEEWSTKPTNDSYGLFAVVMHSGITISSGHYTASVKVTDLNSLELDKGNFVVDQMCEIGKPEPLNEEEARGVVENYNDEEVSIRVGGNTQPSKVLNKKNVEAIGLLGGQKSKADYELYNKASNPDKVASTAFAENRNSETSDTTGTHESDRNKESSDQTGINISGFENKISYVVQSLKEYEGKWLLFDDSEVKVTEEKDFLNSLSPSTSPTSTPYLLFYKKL
Sequence of Rap guanine nucleotide exchange factor 3 (Homo sapiens) (O95398 whole entry, looked up): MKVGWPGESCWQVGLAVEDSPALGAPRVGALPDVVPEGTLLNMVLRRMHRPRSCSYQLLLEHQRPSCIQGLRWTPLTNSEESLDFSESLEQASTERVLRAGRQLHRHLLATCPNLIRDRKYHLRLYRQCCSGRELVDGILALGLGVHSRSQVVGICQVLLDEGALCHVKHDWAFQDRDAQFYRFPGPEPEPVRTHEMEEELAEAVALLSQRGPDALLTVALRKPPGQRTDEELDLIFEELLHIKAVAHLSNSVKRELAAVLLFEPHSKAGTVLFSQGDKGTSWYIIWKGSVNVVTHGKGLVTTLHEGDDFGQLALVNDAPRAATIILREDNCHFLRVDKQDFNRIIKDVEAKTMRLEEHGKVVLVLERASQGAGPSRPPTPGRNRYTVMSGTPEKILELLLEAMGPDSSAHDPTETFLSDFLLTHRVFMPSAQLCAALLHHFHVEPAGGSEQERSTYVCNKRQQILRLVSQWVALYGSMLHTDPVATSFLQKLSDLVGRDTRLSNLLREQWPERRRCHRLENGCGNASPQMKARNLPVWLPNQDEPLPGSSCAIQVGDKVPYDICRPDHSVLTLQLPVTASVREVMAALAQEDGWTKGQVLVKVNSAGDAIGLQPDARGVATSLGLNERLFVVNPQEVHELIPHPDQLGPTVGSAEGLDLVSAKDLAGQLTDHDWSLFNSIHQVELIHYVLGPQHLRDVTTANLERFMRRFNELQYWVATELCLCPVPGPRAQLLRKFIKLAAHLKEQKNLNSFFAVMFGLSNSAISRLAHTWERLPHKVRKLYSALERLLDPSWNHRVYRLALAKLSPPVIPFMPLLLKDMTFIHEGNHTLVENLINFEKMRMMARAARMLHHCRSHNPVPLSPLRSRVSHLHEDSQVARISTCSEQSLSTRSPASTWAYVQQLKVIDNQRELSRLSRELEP
Sequence of Dual specificity protein kinase CLK4 (Homo sapiens) (Q9HAZ1 whole entry, looked up): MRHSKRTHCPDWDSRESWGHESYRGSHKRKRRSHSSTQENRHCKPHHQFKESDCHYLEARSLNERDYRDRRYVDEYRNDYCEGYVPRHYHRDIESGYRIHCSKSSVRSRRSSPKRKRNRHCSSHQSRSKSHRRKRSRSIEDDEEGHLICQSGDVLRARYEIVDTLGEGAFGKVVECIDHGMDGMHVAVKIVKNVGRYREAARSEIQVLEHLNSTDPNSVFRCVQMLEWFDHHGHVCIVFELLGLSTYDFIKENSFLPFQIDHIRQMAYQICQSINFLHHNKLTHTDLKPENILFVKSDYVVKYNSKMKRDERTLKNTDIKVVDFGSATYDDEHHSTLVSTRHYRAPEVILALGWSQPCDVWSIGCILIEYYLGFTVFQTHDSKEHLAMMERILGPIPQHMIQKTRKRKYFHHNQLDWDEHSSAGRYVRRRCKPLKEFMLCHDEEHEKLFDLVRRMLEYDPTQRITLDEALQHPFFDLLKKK
Sequence of Cytochrome P450 3A4 (Homo sapiens) (P08684 whole entry, looked up): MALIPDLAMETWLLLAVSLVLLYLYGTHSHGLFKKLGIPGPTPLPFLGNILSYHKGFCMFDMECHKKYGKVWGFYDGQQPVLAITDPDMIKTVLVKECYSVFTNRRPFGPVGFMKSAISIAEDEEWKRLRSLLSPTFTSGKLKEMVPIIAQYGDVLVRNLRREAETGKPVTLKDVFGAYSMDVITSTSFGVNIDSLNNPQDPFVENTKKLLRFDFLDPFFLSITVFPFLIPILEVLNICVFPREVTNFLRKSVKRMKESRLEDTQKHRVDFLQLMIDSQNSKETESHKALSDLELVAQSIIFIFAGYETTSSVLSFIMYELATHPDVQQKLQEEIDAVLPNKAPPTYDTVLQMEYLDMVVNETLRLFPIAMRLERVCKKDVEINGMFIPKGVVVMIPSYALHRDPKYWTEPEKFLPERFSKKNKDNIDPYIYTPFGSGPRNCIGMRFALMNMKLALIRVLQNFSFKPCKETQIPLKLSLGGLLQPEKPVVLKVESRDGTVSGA
Sequence of Cytochrome P450 1A2 (Homo sapiens) (P05177 whole entry, looked up): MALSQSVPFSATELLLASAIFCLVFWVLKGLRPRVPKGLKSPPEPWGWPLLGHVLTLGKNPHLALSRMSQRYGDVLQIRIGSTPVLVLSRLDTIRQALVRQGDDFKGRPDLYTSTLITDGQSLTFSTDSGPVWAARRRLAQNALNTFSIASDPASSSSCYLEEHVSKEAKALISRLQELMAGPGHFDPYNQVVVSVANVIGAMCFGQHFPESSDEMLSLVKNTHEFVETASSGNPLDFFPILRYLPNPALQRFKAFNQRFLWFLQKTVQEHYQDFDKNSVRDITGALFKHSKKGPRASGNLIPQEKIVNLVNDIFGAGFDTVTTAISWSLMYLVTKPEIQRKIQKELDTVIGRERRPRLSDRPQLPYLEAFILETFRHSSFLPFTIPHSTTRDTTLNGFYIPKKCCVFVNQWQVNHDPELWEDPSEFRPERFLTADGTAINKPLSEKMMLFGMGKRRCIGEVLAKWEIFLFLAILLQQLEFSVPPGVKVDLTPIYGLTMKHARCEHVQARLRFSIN
Sequence of 3',5'-cyclic-AMP phosphodiesterase 4B (Homo sapiens) (Q07343 whole entry, looked up): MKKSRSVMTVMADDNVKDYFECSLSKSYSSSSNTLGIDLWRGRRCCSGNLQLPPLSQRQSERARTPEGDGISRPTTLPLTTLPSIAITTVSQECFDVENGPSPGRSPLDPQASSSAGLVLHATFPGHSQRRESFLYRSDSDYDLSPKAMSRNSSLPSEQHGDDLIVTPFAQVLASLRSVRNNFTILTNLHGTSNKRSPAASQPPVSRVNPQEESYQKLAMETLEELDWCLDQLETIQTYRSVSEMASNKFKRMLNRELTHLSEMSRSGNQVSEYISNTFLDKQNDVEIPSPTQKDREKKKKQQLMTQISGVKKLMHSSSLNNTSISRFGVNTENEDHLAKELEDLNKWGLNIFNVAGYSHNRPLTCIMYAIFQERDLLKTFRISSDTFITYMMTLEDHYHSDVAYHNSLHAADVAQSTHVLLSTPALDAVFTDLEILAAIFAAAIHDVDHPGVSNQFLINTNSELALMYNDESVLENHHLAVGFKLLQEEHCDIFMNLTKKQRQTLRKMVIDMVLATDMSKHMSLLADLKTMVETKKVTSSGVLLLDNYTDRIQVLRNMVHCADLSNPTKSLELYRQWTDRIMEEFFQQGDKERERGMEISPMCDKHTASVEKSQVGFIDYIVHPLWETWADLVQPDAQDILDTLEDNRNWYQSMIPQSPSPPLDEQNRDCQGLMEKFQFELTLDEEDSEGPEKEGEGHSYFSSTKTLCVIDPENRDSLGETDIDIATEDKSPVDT

C=C1CCC(O)C/C1=C\C=C1/CCCC2(C)C1CCC2C(C)CCCC(C)C (stereo unspecified)
active: Potency [2] 55.9 µM | Potency [5] 39.3 µM
inactive: outcome [1] | Potency [3] | Potency [4]

COc1ccc2[nH]cc(CCNc3ncnc4ccc(-c5ccccc5OC)cc34)c2c1
active: Potency [7] 7.94 µM | Potency [13] 0.251 µM | Potency [15] 3.98 µM | Potency [16] 2 µM | Potency [17] 25.1 µM | Potency [18] 25.1 µM
inactive: activity change, negative = inhibition [6] -28.6% | activity change, negative = inhibition [8] 20.2% | outcome [9] | Potency [10] > 46 µM | Potency [11] > 46 µM | Potency [12] | outcome [14] | Potency [19] | Potency [20] | Potency [2] | Potency [3] | Potency [4] | Potency [5]

CN(C)c1ncc2nc(CCc3ccccc3)c(=O)n(Cc3cccs3)c2n1
active: Potency [7] 1.58 µM | Potency [16] 6.31 µM
inactive: activity change, negative = inhibition [6] 16.2% | activity change, negative = inhibition [8] -16.3% | outcome [9] | Potency [12] | outcome [14] | Potency [17] | Potency [19] | Potency [20] | Potency [2] | Potency [3] | Potency [4] | Potency [5]

CCNc1ccc2noc3c2c1C(=O)c1ccccc1-3
active: Potency [21] 3.26 µM | Potency [3] 100 µM | Potency [4] 100 µM | Potency [5] 16.9 µM | Potency [22] 22.4 µM
inactive: Potency [2]

CCOC(=O)C1(O)Oc2cc(OC)cc(OC)c2C(=O)C1c1ccccc1 (stereo unspecified)
inactive: outcome [14] | Potency [23] | Potency [24] | Potency [20] | Potency [2] | Potency [3] | Potency [4] | Potency [5]

C=C1CCC(O)C/C1=C\C=C1/CCCC2(C)C1CCC2C(C)/C=C/C(C)C(C)C (stereo unspecified)
inactive: outcome [1] | Potency [2] | Potency [3] | Potency [4] | Potency [5]

C=C(C)Cn1c(C)cc(C)c(S(=O)(=O)c2ccc(C)cc2)c1=O
inactive: Potency [2] | Potency [3] | Potency [4] | Potency [25]

Source: PubChem BioAssay (NCATS)
